In PubChem BioAssay (NCATS):
Records with an inconclusive call do not appear. Calls of active or inactive are those of the source. Unless noted, calls follow the shape of the dose curve; as a rule, active = well fitted curve in the direction sought with a large enough effect; inconclusive = small, poorly fitted or top-dose-only effect, or another doubt; inactive = no such curve, though single readings can be large; an effect the other way counts as inactive or inconclusive.

Experiments:
[1] = qHTS Assay for Lipid Storage Modulators (AID 1519; calls by dose curve; as to activity change, negative = inhibition: % is scaled to controls: 0 for no effect and ±100 for the full control effect); settings: Drosophila S3 cells, BODIPY lipid droplet/cell ratio, laser cytometry, cells loaded with oleic acid
Outline: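 Cells seeded at 5,000 per well were treated with compounds over a concentration series and loaded with oleic acid (400 uM, as added). Lipid droplet fluorescence (488 nm excitation, 500-530 nm channel) was read by laser-scanning cytometry and normalized to 20 uM Triacsin C.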

[2] = Cell Viability - LYMP1-002 - Assay at 40 hr (AID 994); settings: LYMP1-002 lymphoblastoid cell viability; series mostly up to 92.2 µM;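 also: 0% = DMSO only and full inhibition = 92 µM tetraoctylammonium bromide; nearly all actives have a fitted effect of over 60% in size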
Outline: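 Viability in the human lymphoblastoid line was measured as intracellular ATP via CellTiter-Glo after 40 hr compound exposure. Tetraoctylammonium bromide served as positive control.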

[3] = target: alpha-glucosidase (Oryza sativa, rice) (UniProt Q653V4); experiment: Counterscreen for Glucocerebrosidase Inhibitors: qHTS Assay for Rice alpha-Glucosidase at pH 5.0 (AID 997); settings: rice alpha-glucosidase enzyme activity; series mostly up to 76.9 µM;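 also: 0% = full activity with enzyme and -100% = basal without enzyme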
Outline: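 Rice alpha-glucosidase (4 nM final) with 400 uM 4-methylumbelliferyl-alpha-D-glucopyranoside in citrate buffer pH 5.0, 20 min at room temperature, stopped at pH 10; fluorescence 365/440 nm, compounds 0.7 nM–77 uM, AC50 from Hill fits.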

[4] = Validation of Assay for Modulators of Lamin A Splicing (AID 1459; active = well fitted curve in the direction sought with a large enough effect in the signal ratio; the % refers to the signal ratio;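 also: cells exposed to compound for two days before reading; 0% is about no effect; ratio rise marks activators and ratio drop marks inhibitors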); settings: Lamin A splicing dual RFP/GFP fluorescence reporter; series mostly up to 9.22 µM
Outline: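 Splicing correction read as GFP (500-530 nm) over DsRed2 (575-640 nm) object intensity after 48 h compound exposure of reporter HeLa S3 clones (600 cells/well, 2% FBS medium); ancitabine and cycloheximide titrations, 0.5% DMSO as vehicle.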

[5] = target: DNA repair nuclease/redox regulator APEX1 (Homo sapiens) (UniProt P27695); experiment: qHTS Validation Assay for Inhibitors of the Human Apurinic/apyrimidinic Endonuclease 1 (APE1) (AID 1705;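 also: TAMRA fluorescence gain over two minutes as APE1 cuts a quenched THF abasic duplex; % is scaled to controls: 0 for no effect and ±100 for the full control effect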); settings: purified APE1 endonuclease activity, fluorescence, titration; series mostly up to 57.1 µM
Outline: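 Activity read as rising fluorescence (598 nm emission, 525 nm excitation) from incision of a TAMRA/BHQ-2 duplex carrying a THF abasic site (50 nM). Compound and enzyme sat 15 min at RT before substrate start; signal change between first and third 60-s reads.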

[6] = Counterscreen for APE1 Inhibitors: Fluorescent Dye Displacement Validation Assay (AID 1707); settings: fluorescent dye displacement from DNA; series mostly up to 57.1 µM;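 also: plate controls were ThO with dsDNA and no compound for no effect and ThO without dsDNA for full effect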
Outline: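 Compounds are scored by their ability to displace Thiazole Orange (250 nM) from a 50 nM TAMRA-tagged duplex bearing a tetrahydrofuran abasic site. Buffer is 50 mM Tris-HCl pH7.5, 50mM NaCl, 2 mM MgCl2, 0.01% Tween-20.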

[7] = target: Endonuclease 4 (Escherichia coli (strain K12)) (UniProt P0A6C1); experiment: Counterscreen for APE1 Inhibitors: qHTS Validation Assay for Inhibitors of Endonuclease IV (AID 1708); also: % is scaled to controls: 0 for no effect and ±100 for the full control effect; settings: E. coli endonuclease IV, DNA cleavage fluorescence; series mostly up to 57.1 µM
Outline: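 2 nM enzyme was preincubated with compounds for 15 min at room temperature in 50 mM Tris-HCl pH 7.5, 50 mM NaCl, 2 mM MgCl2, 1 mM DTT, 0.01% Tween-20. 50 nM THF-abasic TAMRA/BHQ-2 duplex substrate started the reaction.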

[8] = qHTS for differential inhibitors of proliferation of Plasmodium falciparum line 3D7 (AID 1876); also: potency is read from the fitted curve at half-maximal effect; settings: P. falciparum 3D7 proliferation inhibition
[9] = qHTS for differential inhibitors of proliferation of Plasmodium falciparum line Dd2 (AID 1882); settings: series mostly up to 28.7 µM;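 also: compound exposure of 72 h on infected erythrocytes; plate controls were DMSO vehicle for no effect and 0.29 µM artemisinin for full effect; nearly all actives have a fitted effect of over 65% in size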
Outline: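 SYBR Green I DNA fluorescence read-out, ex 485/em 535 nm. Signals were normalized to 0.29 uM artemisinin and DMSO wells, then corrected using vehicle-only plates flanking each stack. Parasite growth ran 72 h in erythrocytes before lysis.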

[10] = qHTS for differential inhibitors of proliferation of Plasmodium falciparum line W2 (AID 1883); settings: Plasmodium falciparum W2 proliferation inhibition;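 also: potency is read from the fitted curve at half-maximal effect; parasites grown with compound for 72 h before lysis and staining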
[11] = measured here: cell count channel max response
[12] = measured here: lipid channel max response

Chain of DNA repair nuclease/redox regulator APEX1 (Homo sapiens) (P27695 whole entry, looked up): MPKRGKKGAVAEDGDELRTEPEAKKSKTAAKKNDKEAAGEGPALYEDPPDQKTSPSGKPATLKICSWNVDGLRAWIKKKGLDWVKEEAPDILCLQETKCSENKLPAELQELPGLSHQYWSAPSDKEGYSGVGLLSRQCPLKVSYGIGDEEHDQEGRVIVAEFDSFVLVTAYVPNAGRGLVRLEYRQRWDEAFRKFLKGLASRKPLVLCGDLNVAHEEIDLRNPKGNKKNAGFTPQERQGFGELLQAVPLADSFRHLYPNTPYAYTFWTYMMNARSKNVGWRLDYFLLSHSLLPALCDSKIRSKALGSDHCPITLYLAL

With Cc1cc(C(=O)NNCc2ccccc2)no1 the activity change, negative = inhibition ([1]; at 25.7 µM (top of the series)) was -1.95% (inactive), the max response [1, 11] was -16.5% and the max response [1, 12] was -16.7%.
In the case of O=C(O)CCC(=O)C(=O)O, the Potency [2] is reported as “inactive”.
In the case of CN=C(NC#N)Nc1ccc(C2=NNC(=O)C[C@@H]2C)cc1, the outcome [3] is reported as “inactive”, the activity change, negative = inhibition ([1]; at 57.5 µM (top of the series)) is reported as -3.97% (inactive) and the max response [1, 11] is reported as -17.4%. For the same compound, the max response [1, 12] was -20.4%.
For Cc1cn([C@H]2C[C@H](O)[C@@H](CO)O2)c(=O)[nH]c1=O, the activity change, negative = inhibition ([1]; at 57.5 µM (top of the series)) was -2.02% (inactive), the max response [1, 11] was -24% and the max response [1, 12] was -24.4%.
With CC(O)CO (configuration not stated) the Potency [2] was “inactive”.
For Nc1ccn([C@H]2CS[C@@H](CO)O2)c(=O)n1, the Potency [2] was “inactive”.
With Cc1c(C)c2c(c(C)c1O)CC[C@@](C)(CCC[C@@H](C)CCC[C@@H](C)CCCC(C)C)O2 the activity change, negative = inhibition ([1]; at 25.7 µM (top of the series)) was -2.72% (inactive), the max response [1, 11] was 2.07% and the max response [1, 12] was -0.999%.
For CC1=C(/C=C/C(C)=C/C=C/C(C)=C/C=C/C=C(C)/C=C/C=C(C)/C=C/C2=C(C)CCCC2(C)C)C(C)(C)CCC1, the activity change, negative = inhibition ([1]; at 57.5 µM (top of the series)) was 1.45% (inactive), the max response [1, 11] was 15.1% and the max response [1, 12] was 17%.
In the case of CCOC(C)=O, the Potency [2] is reported as “inactive”.
With CCCCCCCC(=O)O the Potency [2] was “inactive”.
For Oc1cc(O)c2c(c1)OC(c1ccc(O)c(O)c1)C(O)C2 (configuration not stated), the activity change, negative = inhibition ([1]; at 57.5 µM (top of the series)) was 7.06% (inactive), the max response [1, 11] was 2.83% and the max response [1, 12] was 12.7%.
In the case of CC[N+](C)(C)Cc1ccccc1Br, the outcome [3] is reported as “inactive”, the outcome [4] is reported as “inactive” and the outcome [5] is reported as “inactive”. For the same compound, the outcome [6] was “inactive”, the outcome [7] was “inactive” and the Potency [8] was 14.1 µM (active). The outcome [9] was “inactive” and the Potency [10] was 11.2 µM (active).
